# According to ChEMBL document CHEMBL1961873, “Compounds: GSK PKIS; Assays: Nanosyn kinase panel” (2012):
# How the values were obtained:
# [1] = target: T1, Serine/threonine-protein kinase D2 (Homo sapiens) (UniProt Q9BZL6); conditions: at 1 µM;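 note: mean value of PRKD2 inhibition, from the GSK PKIS screening panel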
# T1 sequence (whole entry): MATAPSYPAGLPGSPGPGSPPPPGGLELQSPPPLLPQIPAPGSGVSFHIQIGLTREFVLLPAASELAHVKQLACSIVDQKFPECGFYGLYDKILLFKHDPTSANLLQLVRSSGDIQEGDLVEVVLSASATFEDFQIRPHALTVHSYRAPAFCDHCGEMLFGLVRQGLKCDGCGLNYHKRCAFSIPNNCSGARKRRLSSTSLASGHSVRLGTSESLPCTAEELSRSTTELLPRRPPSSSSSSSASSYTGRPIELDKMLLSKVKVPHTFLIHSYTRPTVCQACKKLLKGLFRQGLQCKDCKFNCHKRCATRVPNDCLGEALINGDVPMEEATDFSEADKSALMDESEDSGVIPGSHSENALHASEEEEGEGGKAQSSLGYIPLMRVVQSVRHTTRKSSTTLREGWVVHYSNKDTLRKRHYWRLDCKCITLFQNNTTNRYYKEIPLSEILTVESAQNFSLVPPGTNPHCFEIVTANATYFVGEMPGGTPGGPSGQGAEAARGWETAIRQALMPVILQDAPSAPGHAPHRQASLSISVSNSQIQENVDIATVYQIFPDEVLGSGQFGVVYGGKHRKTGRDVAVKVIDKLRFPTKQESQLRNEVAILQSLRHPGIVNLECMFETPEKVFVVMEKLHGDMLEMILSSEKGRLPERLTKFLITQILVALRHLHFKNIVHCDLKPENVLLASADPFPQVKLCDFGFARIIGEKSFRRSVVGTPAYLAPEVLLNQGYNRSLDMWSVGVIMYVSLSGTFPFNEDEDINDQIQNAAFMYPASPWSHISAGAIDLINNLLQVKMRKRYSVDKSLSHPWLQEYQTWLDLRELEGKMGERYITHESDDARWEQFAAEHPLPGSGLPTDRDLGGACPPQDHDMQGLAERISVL
# [2] = target: T2, Serine/threonine-protein kinase D3 (Homo sapiens) (UniProt O94806); conditions: at 0.1 µM
# T2 sequence (whole entry): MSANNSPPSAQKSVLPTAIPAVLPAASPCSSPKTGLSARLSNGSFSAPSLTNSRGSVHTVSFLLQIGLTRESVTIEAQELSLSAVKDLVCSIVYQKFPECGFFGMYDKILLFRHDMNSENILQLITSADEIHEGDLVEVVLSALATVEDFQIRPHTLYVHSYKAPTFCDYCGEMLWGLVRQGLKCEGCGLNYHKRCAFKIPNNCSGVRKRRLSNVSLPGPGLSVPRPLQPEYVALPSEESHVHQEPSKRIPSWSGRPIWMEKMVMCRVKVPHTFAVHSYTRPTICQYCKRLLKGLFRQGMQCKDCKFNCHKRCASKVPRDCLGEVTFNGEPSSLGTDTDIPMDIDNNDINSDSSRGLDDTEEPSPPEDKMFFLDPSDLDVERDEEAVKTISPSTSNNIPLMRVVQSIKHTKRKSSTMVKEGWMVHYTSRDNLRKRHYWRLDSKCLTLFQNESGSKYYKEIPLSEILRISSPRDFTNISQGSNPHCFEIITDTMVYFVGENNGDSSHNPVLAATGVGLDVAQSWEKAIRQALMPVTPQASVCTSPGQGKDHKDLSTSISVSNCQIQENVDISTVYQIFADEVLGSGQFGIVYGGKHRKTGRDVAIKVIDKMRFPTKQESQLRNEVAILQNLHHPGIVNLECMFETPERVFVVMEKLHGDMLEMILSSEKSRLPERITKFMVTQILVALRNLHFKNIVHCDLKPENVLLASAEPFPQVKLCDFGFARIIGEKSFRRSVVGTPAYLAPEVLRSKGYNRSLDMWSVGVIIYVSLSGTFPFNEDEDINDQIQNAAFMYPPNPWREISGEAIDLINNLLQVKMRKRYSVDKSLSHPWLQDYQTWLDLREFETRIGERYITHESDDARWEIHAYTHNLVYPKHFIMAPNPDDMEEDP
# [3] = target: T2, Serine/threonine-protein kinase D3 (Homo sapiens); conditions: at 1 µM
# [4] = target: T3, cGMP-dependent protein kinase 1 (Homo sapiens) (UniProt Q13976); conditions: at 0.1 µM
# T3 sequence (whole entry): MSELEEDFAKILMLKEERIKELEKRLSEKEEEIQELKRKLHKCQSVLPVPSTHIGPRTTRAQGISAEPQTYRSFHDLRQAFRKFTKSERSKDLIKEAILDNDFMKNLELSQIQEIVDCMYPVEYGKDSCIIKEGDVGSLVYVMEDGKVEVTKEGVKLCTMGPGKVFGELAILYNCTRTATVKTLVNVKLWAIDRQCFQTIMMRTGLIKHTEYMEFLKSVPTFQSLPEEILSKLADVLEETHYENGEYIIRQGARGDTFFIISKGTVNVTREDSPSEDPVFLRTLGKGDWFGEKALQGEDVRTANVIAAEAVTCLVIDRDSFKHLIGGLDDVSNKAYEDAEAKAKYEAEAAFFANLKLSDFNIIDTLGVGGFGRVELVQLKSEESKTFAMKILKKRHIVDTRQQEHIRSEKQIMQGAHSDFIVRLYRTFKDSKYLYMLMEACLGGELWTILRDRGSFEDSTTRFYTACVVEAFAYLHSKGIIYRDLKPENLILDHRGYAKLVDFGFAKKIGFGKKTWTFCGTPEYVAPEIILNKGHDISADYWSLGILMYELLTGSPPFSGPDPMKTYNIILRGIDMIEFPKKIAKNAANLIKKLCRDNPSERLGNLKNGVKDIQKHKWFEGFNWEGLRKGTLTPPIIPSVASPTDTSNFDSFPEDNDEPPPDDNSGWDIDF
# [5] = target: T3, cGMP-dependent protein kinase 1 (Homo sapiens); conditions: at 1 µM
# [6] = target: T4, cGMP-dependent protein kinase 2 (Homo sapiens) (UniProt Q13237); conditions: at 0.1 µM
# T4 sequence (whole entry): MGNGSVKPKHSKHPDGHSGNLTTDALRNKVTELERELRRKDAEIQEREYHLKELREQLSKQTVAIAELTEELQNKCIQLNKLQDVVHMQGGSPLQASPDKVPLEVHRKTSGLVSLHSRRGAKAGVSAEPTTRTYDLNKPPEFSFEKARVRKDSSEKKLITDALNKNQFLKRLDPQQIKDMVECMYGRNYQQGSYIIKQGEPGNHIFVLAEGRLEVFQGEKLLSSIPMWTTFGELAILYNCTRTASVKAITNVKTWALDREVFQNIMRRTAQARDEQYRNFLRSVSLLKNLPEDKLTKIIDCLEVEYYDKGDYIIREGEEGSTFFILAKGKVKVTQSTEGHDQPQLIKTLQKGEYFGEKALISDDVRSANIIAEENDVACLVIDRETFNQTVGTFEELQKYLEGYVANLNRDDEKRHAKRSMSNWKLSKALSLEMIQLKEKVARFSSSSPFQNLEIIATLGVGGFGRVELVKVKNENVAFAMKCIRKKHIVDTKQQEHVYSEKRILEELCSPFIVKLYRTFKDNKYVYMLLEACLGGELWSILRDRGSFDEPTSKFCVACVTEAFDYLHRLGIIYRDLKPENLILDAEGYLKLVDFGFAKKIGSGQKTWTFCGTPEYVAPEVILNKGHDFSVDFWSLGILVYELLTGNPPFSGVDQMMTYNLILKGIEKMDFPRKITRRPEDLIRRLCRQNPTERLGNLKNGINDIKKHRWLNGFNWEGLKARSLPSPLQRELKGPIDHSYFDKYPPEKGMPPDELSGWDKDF
# [7] = target: T4, cGMP-dependent protein kinase 2 (Homo sapiens); conditions: at 1 µM
# [8] = target: T5, cAMP-dependent protein kinase catalytic subunit PRKX (Homo sapiens) (UniProt P51817); conditions: at 0.1 µM
# T5 sequence (whole entry): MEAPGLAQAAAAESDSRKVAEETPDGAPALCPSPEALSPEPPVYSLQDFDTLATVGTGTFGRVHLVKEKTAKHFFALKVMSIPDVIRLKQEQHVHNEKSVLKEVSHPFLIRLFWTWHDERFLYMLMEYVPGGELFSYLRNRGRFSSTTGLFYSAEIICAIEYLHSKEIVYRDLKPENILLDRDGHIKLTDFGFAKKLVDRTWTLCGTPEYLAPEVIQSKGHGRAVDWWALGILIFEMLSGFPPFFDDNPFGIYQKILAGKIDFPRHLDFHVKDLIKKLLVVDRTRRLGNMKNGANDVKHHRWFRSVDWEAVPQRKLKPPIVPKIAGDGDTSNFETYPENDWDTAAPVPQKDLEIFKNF
# [9] = target: T5, cAMP-dependent protein kinase catalytic subunit PRKX (Homo sapiens); conditions: at 1 µM
# [10] = target: Rho-associated protein kinase 1 (Homo sapiens) (UniProt Q13464); conditions: at 0.1 µM
# [11] = target: Rho-associated protein kinase 1 (Homo sapiens) (UniProt Q13464); conditions: at 1 µM
# [12] = target: Rho-associated protein kinase 2 (Homo sapiens) (UniProt O75116); conditions: at 0.1 µM
# [13] = target: Rho-associated protein kinase 2 (Homo sapiens) (UniProt O75116); conditions: at 1 µM
# [14] = target: Ribosomal protein S6 kinase alpha-1 (Homo sapiens) (UniProt Q15418); conditions: at 0.1 µM
# [15] = target: Ribosomal protein S6 kinase alpha-1 (Homo sapiens) (UniProt Q15418); conditions: at 1 µM
# [16] = target: Ribosomal protein S6 kinase alpha-3 (Homo sapiens) (UniProt P51812); conditions: at 0.1 µM
# [17] = target: Ribosomal protein S6 kinase alpha-3 (Homo sapiens) (UniProt P51812); conditions: at 1 µM
# [18] = target: Ribosomal protein S6 kinase alpha-2 (Homo sapiens) (UniProt Q15349); conditions: at 0.1 µM
# [19] = target: Ribosomal protein S6 kinase alpha-2 (Homo sapiens) (UniProt Q15349); conditions: at 1 µM
# [20] = target: Ribosomal protein S6 kinase alpha-6 (Homo sapiens) (UniProt Q9UK32); conditions: at 0.1 µM;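 note: reported value is the mean inhibition of RSK4, from the GSK PKIS kinase inhibitor screen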
# Ribosomal protein S6 kinase alpha-6 (Homo sapiens), sequence (Q9UK32 whole entry): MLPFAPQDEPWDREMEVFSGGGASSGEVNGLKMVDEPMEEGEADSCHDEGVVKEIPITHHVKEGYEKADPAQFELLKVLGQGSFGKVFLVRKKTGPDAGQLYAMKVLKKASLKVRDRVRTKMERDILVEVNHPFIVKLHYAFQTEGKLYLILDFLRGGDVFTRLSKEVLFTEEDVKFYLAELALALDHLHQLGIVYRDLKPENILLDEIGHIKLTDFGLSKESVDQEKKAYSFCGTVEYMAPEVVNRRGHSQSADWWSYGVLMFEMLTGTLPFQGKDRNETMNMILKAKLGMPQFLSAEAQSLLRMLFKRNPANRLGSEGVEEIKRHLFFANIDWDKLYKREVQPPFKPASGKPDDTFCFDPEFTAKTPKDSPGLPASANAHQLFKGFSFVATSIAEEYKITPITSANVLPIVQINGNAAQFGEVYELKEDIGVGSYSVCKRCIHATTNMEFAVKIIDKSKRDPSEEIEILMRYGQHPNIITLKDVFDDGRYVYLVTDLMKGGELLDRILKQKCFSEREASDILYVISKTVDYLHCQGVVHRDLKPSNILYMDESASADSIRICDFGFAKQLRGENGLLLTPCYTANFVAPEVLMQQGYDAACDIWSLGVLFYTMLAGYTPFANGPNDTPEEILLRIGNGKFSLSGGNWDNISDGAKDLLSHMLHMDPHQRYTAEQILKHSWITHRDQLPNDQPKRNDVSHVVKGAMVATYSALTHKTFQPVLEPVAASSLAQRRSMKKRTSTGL
# Ribosomal protein S6 kinase alpha-1 (Homo sapiens), sequence (Q15418 whole entry): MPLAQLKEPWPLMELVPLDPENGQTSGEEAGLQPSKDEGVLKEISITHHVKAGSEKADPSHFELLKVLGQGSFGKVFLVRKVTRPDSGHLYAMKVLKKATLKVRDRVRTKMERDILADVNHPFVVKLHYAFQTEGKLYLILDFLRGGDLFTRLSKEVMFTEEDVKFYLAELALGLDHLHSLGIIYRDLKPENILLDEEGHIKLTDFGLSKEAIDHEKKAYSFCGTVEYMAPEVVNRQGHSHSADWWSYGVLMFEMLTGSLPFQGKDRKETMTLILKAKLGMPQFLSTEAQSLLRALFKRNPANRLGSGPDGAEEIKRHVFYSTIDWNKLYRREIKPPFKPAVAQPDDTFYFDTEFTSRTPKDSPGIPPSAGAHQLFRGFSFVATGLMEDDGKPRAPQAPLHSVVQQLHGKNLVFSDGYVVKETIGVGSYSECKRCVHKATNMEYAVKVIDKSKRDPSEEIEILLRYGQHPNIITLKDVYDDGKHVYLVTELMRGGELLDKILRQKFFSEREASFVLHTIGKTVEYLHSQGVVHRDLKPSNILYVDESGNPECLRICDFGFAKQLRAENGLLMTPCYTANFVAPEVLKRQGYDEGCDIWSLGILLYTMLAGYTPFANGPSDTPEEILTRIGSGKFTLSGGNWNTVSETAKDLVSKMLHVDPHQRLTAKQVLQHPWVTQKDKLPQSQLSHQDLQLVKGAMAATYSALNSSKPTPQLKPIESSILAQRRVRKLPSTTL
# Ribosomal protein S6 kinase alpha-3 (Homo sapiens), sequence (P51812 whole entry): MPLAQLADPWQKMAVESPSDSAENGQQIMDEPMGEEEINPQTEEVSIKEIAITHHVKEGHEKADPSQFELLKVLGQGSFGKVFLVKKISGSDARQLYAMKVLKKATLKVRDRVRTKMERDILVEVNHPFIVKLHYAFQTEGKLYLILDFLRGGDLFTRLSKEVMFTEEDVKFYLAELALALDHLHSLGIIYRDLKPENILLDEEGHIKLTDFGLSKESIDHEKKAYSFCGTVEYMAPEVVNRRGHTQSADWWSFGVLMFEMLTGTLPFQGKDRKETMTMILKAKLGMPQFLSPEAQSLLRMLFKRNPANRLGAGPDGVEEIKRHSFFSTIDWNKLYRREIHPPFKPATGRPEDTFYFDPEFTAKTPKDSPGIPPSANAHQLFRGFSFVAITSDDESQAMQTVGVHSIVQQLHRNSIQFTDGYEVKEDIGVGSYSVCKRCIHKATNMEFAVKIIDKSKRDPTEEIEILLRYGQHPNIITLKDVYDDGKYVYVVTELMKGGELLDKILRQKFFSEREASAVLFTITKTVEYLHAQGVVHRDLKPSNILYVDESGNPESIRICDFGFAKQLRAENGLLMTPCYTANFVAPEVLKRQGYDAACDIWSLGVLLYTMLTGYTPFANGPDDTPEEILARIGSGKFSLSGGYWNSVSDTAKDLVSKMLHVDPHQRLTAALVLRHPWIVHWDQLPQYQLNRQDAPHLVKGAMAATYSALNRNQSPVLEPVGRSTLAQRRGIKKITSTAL
# Ribosomal protein S6 kinase alpha-2 (Homo sapiens), sequence (Q15349 whole entry): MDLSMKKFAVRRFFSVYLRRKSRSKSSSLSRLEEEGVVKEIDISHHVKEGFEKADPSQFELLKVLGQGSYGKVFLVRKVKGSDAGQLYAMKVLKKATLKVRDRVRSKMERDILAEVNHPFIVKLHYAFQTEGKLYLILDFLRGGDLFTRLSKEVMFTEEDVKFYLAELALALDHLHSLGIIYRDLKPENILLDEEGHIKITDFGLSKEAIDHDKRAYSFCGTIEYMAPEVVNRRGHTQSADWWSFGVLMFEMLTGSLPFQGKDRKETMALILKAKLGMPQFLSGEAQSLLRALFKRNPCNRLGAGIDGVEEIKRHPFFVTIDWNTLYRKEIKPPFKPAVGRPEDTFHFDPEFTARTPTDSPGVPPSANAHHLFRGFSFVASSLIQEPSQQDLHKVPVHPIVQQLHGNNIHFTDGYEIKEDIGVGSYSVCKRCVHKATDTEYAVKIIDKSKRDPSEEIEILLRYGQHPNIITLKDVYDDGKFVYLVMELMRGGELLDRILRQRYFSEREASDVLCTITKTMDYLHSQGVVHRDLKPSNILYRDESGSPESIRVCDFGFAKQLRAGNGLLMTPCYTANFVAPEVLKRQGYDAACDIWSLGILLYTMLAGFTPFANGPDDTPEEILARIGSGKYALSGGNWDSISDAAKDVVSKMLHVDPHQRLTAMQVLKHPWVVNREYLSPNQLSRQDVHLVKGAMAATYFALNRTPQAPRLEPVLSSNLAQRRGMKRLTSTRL
# Rho-associated protein kinase 2 (Homo sapiens), sequence (O75116 whole entry, looked up): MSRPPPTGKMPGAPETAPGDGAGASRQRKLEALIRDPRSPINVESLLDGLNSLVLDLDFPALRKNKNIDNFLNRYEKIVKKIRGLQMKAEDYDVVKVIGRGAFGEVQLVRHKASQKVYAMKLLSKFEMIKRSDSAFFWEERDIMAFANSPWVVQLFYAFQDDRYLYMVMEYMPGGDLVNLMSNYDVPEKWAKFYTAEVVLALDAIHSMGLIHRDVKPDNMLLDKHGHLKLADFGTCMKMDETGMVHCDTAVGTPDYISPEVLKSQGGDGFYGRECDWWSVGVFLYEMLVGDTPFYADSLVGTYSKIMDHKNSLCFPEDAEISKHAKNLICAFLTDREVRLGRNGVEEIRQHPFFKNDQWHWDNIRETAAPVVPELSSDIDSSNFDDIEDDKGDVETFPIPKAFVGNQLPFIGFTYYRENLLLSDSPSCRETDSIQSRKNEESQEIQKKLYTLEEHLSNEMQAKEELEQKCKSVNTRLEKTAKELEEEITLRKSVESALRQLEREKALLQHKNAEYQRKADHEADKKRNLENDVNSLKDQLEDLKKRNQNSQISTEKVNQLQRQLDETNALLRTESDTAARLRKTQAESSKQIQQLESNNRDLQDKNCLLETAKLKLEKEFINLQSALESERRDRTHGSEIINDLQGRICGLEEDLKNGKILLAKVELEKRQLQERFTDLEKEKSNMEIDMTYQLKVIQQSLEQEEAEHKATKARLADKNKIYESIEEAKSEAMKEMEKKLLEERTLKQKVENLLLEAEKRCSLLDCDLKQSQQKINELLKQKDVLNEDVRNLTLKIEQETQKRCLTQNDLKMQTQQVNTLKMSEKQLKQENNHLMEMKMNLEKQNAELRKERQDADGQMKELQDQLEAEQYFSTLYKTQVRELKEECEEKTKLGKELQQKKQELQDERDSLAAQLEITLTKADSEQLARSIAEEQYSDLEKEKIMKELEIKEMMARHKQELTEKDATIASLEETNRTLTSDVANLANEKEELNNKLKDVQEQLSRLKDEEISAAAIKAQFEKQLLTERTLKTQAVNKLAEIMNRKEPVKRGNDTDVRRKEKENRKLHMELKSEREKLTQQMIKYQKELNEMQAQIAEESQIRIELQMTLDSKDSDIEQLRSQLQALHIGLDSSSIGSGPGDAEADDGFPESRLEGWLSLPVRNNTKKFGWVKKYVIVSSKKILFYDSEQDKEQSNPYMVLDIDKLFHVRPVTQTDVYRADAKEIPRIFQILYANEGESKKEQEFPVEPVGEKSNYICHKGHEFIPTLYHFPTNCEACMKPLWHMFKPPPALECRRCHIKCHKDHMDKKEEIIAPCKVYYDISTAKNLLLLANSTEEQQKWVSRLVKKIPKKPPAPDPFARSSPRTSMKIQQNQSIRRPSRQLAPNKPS
SMILES,inhibition [1] [%],inhibition [2] [%],inhibition [3] [%],inhibition [4] [%],inhibition [5] [%],inhibition [6] [%],inhibition [7] [%],inhibition [8] [%],inhibition [9] [%],inhibition [10] [%],inhibition [11] [%],inhibition [12] [%],inhibition [13] [%],inhibition [14] [%],inhibition [15] [%],inhibition [16] [%],inhibition [17] [%],inhibition [18] [%],inhibition [19] [%],inhibition [20] [%]
COc1cc2c(cc1Nc1nc(Nc3ccsc3C(N)=O)c3cc[nH]c3n1)N(C(=O)CN(C)C)CCC2,39.7,9.23,51.1,-0.55,-0.01,0.12,1.58,2.02,1.29,5.03,26.1,3.13,23.2,7.13,34.8,-6.28,-1.3,0.29,7.85,0.38
Fc1ccc(-c2ncn(C3CCNCC3)c2-c2ccnc(Oc3ccccc3)n2)cc1,4.29,-1.84,2.37,0.84,0.86,0.69,0.2,1.64,1.63,0.65,1.62,-0.24,0.28,-0.66,-0.32,-1.31,-1.67,1.35,0.51,-0.22
COc1cccc(COc2cc(-n3cnc4ccccc43)sc2C(N)=O)c1,0.96,0.24,0.32,0.58,-0.92,1.93,-0.04,1.72,1.42,-0.06,-0.3,-0.06,0.84,0.37,0.21,0.89,-1.45,-0.15,1.4,1.09
